# Assay results: PubChem BioAssay AID489028 (Sanford-Burnham Center for Chemical Genomics, 2010)
# Out of some 10,000 compounds screened, about 5,600 (56%) were called active. So high a share suggests a set chosen from earlier hits. These entries were drawn from the full list. Values without a mark were called inactive. Rule as the data show it: active = inhibition above about 40%; inactive = the rest.
# Target: Protein Mdm4 (Homo sapiens) + E3 ubiquitin-protein ligase Mdm2 (Homo sapiens) (UniProt O15151+Q00987)
# Assay: Mdm2-MdmX complex disruptors, retested hits, confirmation, luminescence, single concentration (AID 489028)
# Conditions: Mdm2-MdmX binding, luminescent assay; at 8 µM; stronger effect = higher value
# Chain of Protein Mdm4 (Homo sapiens) + E3 ubiquitin-protein ligase Mdm2 (Homo sapiens) (O15151 whole entry, looked up): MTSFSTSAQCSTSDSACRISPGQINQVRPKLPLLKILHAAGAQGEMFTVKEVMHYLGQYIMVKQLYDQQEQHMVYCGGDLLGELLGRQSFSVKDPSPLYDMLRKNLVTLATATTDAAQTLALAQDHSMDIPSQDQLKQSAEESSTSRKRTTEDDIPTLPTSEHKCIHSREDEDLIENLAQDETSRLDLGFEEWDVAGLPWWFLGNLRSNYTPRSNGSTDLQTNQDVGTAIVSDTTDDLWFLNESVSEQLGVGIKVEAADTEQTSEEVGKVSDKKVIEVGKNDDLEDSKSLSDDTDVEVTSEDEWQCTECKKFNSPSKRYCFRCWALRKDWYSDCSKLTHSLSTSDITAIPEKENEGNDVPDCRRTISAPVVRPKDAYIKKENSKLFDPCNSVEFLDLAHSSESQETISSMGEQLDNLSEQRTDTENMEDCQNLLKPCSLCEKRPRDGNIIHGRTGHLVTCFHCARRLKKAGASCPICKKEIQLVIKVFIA
# Chain of Protein Mdm4 (Homo sapiens) + E3 ubiquitin-protein ligase Mdm2 (Homo sapiens) (Q00987 whole entry, looked up): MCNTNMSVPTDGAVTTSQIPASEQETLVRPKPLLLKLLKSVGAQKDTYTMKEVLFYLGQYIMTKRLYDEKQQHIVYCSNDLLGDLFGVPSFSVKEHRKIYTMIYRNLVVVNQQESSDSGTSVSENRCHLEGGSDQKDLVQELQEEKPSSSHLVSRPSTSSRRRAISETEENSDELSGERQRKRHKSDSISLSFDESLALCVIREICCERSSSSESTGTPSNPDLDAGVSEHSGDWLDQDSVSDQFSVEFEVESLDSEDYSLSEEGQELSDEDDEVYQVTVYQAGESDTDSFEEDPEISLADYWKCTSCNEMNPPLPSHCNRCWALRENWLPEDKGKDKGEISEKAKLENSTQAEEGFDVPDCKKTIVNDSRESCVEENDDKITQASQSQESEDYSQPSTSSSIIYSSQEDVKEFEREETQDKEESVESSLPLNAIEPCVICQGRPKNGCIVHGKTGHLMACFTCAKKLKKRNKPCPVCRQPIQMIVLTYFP
row,SMILES,inhibition
1,NC(=O)c1sc2nc3c(c(-c4ccccc4)c2c1N)CCC3,68.7% (active)
2,COc1ccc(C2CC(c3cccs3)=NN2c2nc(C)c(C(C)=O)s2)cc1OC (stereo unspecified),25.1%
3,COc1ccc(Nc2ncnc3ccc(Br)cc23)c(OC)c1,74% (active)
4,Cc1ccc2sc(N(CCN(C)C)C(=O)/C=C/c3cccs3)nc2c1C,4.55%
5,COc1ccccc1N(CC(=O)N/N=C(\C)c1ccccc1O)S(=O)(=O)c1ccc(C)cc1,60.6% (active)
6,CN1CCN(CCCNC(=O)c2ccc(/C=C3\Oc4ccccc4N(Cc4ccc(Cl)cc4)C3=O)cc2)CC1,55% (active)
7,C=CCn1c(SCc2c(C)noc2C)nc2sc3c(c2c1=O)CCC(C)C3 (stereo unspecified),57.9% (active)
8,Cc1ccc(C(=O)N/C(=C/c2ccc(-c3cccc([N+](=O)[O-])c3)o2)C(=O)NCCCN(C)C)cc1,49.5% (active)
9,COc1ccc(C2C(C#N)=C(N)Oc3cc(N)ccc32)cc1OC (stereo unspecified),9.6%
10,FC(F)(F)c1ccc(CN2C[C@@H]3C(c4ccccc4)C4(c5ccccc5)CC3(C4)[C@H]2c2ccccc2)cc1 (stereo partly specified),94.5% (active)
11,COC(=O)c1c(NC(=O)COc2ccc(Cl)cc2Cl)sc2c1CC(C)(C)NC2(C)C,73.6% (active)
12,CC1CN(C(=O)CCC(=O)NCCCN2CCC(Cc3ccccc3)CC2)c2cc(Cl)ccc2O1 (stereo unspecified),56.8% (active)
13,Cc1ccc(-n2[nH]c(C)c(/C=N/NC(=O)c3cccc([N+](=O)[O-])c3)c2=O)cc1C,82.2% (active)
14,CC(=O)c1ccc(Oc2cc(C)nc(-n3nc(C)cc3C)n2)cc1,51.8% (active)
15,CCOc1ccc2nc(Cl)c(C3CC(c4ccccc4)=NN3C(=O)c3cccs3)cc2c1 (stereo unspecified),5.3%
16,O=C1c2ccccc2C2=Nc3ccccc3SC(c3ccccc3F)C12 (stereo unspecified),23.8%
17,COc1cccc2cc(C(N)=O)/c(=N\NC(=O)c3ccccc3)oc12,44% (active)
18,CS(=O)(=O)c1ccc2nc(NC(=O)c3ccc(N4CCCC4=O)cc3)sc2c1,7.9%
19,Cc1nnc(NC(=O)Nc2ccc(Cl)c(Cl)c2)s1,86.5% (active)

row,SMILES,inhibition
1,O=C(CCCCCn1c(=S)[nH]c2cc3c(cc2c1=O)OCO3)N1CCN(c2ccc(F)cc2)CC1,36.2%
2,O=C1Nc2cc(C(=O)N3CCC(N4CCCCC4)CC3)ccc2S/C1=C\c1ccccc1,27.8%
3,Nc1nc(CC(=O)CSc2ccc(Cl)cc2)nc(Nc2ccc(F)cc2)n1,71% (active)
4,Cc1ccccc1C(CC(=O)c1cccs1)C(C#N)C#N (stereo unspecified),54.7% (active)
5,COc1cc2[nH]c(=S)n(Cc3ccc(F)cc3)c(=O)c2cc1OC,15.8%
6,c1ccc2c(c1)CSc1sccc1C2=C1CCNCC1,72.3% (active)
7,O=C(Oc1c(-c2ccco2)oc2ccccc2c1=O)c1cccnc1,37.6%
8,COc1cccc(CNC(=O)c2nnn(CC(=O)Nc3cc(Cl)ccc3C)c2N)c1,62.3% (active)
9,Cc1cc(=O)oc2cc(OCC3CC(c4ccccc4Cl)=NO3)ccc12 (stereo unspecified),47.2% (active)
10,O=C(Nc1ccc2ccccc2c1)Nc1ccc2snnc2c1,47.5% (active)
11,Oc1c(Cl)cc(Cl)c(Cl)c1Cc1c(O)c(Cl)cc(Cl)c1Cl,90.5% (active)
12,Cc1cc(C)nc(S/C=C/C(=O)c2ccccc2)n1,32.4%
13,CC(=O)Nc1nc(C)c(-c2csc(Nc3ccc(S(N)(=O)=O)cc3)n2)s1,44.5% (active)
14,O=C(CCNC(=O)c1ccc(Cl)cc1)NC1CCCc2ccccc21 (stereo unspecified),57.9% (active)
15,CCCCNc1c(-c2cccc(Sc3ccc(OC)cc3)c2)nc2ccccn12,-9.4%
16,Fc1ccccc1/C=C1\CCCC2=C1Nc1ncnn1C2c1ccccc1F (stereo unspecified),83% (active)
17,Oc1ccc(Br)cc1/C=N/Nc1ccccn1,87.7% (active)
18,CCc1nc2sc3c(Cl)ncnc3c2c2c1CCCC2,14.9%
19,O=C(Nc1nnc(-c2ccccc2F)s1)c1ccccc1F,-82.2%

row,SMILES,inhibition
1,Cc1cccn2c(=O)c3cc(C(=O)NCCN4CCOCC4)c(=N)n(Cc4cccnc4)c3nc12,49.2% (active)
2,COc1cccc(/C=N/NC(=O)c2[nH]nc3c2CCc2ccccc2-3)c1O,83.7% (active)
3,C#CCOCCOCCOCCNc1nc(N2CCN(C(=O)CCCCCCCCCCNC(=O)[C@H](CCCCN)n3cc(C)nn3)CC2)nc(N2CCN(C(=O)CCCCCCCCCCNC(=O)[C@H](CO)n3cc(CCCSC)nn3)CC2)n1,14%
4,O=C(NCc1ccccc1)C1=C[C@@H](C2CCCCC2)C[C@@H](OCc2ccc(CO)cc2)O1,32.2%
5,CN(c1ccccc1)S(=O)(=O)c1cc(C(=O)N2CCN(c3ncccn3)CC2)ccc1Cl,50.1% (active)
6,Brc1ccc2ncnc(NCc3cccnc3)c2c1,68.7% (active)
7,Cc1ccc2[nH]c(=O)c(CN(CCCN(C)C)C(=O)Nc3cccc(Cl)c3)cc2c1,44.1% (active)
8,CCCCCCCCCCOC(=O)Cn1c(COc2ccc(C)cc2)[n+](C)c2ccccc21,74.3% (active)
9,Cc1noc(C)c1-c1ccc2ncnc(NC(C)c3ccco3)c2c1 (stereo unspecified),46.5% (active)
10,CCCCN1C(=O)/C(=C/C=C2/C=Cc3ccccc3N2CC)SC1=S,22.4%
11,Oc1ccccc1N1CCN(c2ncnc3sc(-c4ccccc4)cc23)CC1,58% (active)
12,CC(C)Oc1c(Br)cc(Br)cc1/C=N/NC(N)=S,15.2%
13,COc1cccc2sc(N(CCCN(C)C)C(=O)CCS(=O)(=O)c3ccccc3)nc12,48% (active)
14,CN(C)CCCN(C(=O)c1ccc(S(=O)(=O)N2CCCc3ccccc32)cc1)c1nc2ccc(F)cc2s1,29.9%
15,O=c1oc2ccccc2cc1-c1cn(-c2ccccc2)c(=S)[nH]1,96.2% (active)
16,O=C(Nc1nnc(-c2ccccc2)o1)c1cc(-c2cccs2)nc2ccccc12,29.7%
17,CCOc1cc(NC(=O)c2ccco2)c(OCC)cc1NC(=O)COc1ccccc1,25.9%
18,Cc1ccc(-c2cn3cc(C)ccc3n2)cc1,81.3% (active)
